Data on 8 sequences can be found in PMC7862700, “An all-to-all approach to the identification of sequence-specific readers for epigenetic DNA modifications on cytosine”.

Holding throughout (assay): DAPPL (digital affinity profiling via proximity ligation, sequencing); 10 mM Tris-HCl pH 7.5, 50 mM NaCl, 1 mM DTT, 4% glycerol, room temperature, 30 min; GST-TFs on glutathione beads, 16-mer random dsDNA library, 0.1% formaldehyde crosslink after washing; high values mean tight binding
Settings in all cases: protein: recombinant; tags: N-terminal GST; dsDNA, one strand shown

Experiment [1] has as its target T1, ERF (Homo sapiens, UniProt P50548 1-548).
T1 sequence: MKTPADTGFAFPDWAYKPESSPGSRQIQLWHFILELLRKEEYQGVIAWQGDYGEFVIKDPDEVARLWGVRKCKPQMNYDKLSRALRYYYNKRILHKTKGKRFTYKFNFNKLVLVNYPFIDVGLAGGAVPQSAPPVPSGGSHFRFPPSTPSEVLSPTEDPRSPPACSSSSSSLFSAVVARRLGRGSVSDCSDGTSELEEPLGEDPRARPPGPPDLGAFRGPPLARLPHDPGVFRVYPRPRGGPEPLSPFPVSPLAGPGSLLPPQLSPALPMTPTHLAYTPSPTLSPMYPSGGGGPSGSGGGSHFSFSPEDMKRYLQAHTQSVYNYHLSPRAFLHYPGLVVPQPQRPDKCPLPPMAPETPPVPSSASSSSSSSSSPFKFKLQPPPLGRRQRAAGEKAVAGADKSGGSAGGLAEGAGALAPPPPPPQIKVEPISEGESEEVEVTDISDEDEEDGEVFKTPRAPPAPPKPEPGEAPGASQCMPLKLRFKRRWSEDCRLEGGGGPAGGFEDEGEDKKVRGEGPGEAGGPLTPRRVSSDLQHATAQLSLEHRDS
Summed up: (§1)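 Sequencing on an Illumina NextSeq500 followed washing, crosslinking with 0.1% formaldehyde, proximity ligation (BsaI/T4 ligase, 1 h, 37 °C) and PCR amplification of pools that had been incubated for 30 min at room temperature with 200 nmole of a random double-stranded 16-mer DNA library in Tris/NaCl/DTT/glycerol buffer. Each pool held DNA-barcoded human transcription factors, expressed in yeast as GST fusions and captured on glutathione beads, plus a tag-only sample. Binding signal is a hexamer's read frequency for a factor divided by its frequency in the tag-only sample.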

In experiment [2] the target is T2, ETV3L (Homo sapiens, UniProt Q6ZN32 1-361).
T2 sequence: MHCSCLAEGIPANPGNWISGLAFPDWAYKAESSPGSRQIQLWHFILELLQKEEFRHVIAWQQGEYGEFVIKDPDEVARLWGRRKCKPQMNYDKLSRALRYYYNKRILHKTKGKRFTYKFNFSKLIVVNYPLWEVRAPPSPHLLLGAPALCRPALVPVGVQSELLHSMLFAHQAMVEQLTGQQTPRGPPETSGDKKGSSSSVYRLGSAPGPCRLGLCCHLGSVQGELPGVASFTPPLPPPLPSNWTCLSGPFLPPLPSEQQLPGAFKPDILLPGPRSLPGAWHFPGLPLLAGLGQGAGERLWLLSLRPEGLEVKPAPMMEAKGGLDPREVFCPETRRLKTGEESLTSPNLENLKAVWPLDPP
The procedure, abridged: as §1

In experiment [3] the target is T3, ETS2 (Homo sapiens, UniProt P15036 1-469).
T3 sequence: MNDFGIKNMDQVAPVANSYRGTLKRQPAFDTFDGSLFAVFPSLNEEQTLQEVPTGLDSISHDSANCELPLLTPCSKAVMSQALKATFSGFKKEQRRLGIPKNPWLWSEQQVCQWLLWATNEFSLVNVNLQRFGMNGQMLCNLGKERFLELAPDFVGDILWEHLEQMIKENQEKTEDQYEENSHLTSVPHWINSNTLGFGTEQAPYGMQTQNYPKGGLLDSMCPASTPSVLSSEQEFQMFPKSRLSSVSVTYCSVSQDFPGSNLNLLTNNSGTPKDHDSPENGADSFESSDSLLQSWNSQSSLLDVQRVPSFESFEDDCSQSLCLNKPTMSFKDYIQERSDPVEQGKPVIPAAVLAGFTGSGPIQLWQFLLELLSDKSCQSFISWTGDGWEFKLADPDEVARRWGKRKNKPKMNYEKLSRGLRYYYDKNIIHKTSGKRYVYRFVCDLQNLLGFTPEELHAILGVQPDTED
The procedure, abridged: as §1

Experiment [4] has as its target T4, SPDEF (Homo sapiens, UniProt O95238 1-335).
T4 sequence: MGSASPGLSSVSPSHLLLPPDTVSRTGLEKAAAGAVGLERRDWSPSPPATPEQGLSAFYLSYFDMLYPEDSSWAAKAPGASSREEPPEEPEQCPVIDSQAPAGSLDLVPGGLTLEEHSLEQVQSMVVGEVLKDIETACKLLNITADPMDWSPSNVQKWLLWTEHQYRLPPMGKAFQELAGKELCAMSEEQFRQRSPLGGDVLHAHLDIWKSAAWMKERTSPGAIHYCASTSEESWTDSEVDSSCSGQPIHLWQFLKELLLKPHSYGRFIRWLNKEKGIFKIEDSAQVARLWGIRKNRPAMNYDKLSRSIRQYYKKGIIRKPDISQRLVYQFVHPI
The procedure, abridged:
as §1

The target in experiment [5] is T5, ETV7 (Homo sapiens, UniProt Q9Y603 1-341).
T5 sequence: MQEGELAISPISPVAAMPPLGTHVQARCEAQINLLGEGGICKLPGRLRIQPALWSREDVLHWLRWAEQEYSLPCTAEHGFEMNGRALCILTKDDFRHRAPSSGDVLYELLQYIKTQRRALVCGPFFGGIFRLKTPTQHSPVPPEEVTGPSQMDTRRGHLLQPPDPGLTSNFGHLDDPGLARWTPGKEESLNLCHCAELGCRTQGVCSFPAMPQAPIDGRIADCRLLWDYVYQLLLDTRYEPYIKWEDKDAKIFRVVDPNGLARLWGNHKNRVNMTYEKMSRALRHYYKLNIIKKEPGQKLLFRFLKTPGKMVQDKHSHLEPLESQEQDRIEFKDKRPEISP
Summed up:
as §1

The target in experiment [6] is T6, ELF5 (Homo sapiens, UniProt Q9UKW6-2 1-255).
T6 sequence: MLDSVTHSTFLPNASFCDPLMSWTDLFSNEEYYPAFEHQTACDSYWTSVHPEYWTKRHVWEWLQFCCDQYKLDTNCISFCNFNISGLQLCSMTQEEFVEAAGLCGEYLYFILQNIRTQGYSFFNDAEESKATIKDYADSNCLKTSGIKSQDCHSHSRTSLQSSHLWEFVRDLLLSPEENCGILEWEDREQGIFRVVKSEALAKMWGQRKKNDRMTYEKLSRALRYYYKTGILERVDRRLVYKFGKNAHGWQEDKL
Summed up: as §1

Experiment [7] deals with T7, ETV3 (Homo sapiens, UniProt P41162-2 1-143).
T7 sequence: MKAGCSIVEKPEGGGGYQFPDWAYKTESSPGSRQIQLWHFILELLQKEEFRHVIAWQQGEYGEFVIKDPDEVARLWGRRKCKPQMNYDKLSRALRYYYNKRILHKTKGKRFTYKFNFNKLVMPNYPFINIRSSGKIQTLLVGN
The procedure, abridged: as §1

The target of experiment [8] is ETV6 (Homo sapiens, UniProt P41212 1-452). Summed up:
as §1

ETV6, sequence (P41212 whole entry): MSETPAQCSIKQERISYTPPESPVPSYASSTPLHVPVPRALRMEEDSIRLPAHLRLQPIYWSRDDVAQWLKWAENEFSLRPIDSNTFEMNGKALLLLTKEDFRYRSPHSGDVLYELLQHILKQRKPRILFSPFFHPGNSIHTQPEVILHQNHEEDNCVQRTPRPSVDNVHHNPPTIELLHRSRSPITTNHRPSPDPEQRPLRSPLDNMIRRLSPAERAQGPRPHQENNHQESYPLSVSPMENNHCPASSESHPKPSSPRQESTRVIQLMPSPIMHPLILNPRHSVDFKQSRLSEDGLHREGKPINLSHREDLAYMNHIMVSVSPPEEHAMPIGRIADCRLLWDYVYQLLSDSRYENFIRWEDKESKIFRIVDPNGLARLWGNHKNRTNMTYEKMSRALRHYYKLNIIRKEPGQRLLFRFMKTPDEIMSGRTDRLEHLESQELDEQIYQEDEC

Take GTTCTT: the binding signal in experiment [1] was 1.16 fold enrichment (6-mer frequency, TF over GST control); in experiment [2], 1.28 fold enrichment (6-mer frequency, TF over GST control); in experiment [3] it was 1.2 fold enrichment (6-mer frequency, TF over GST control); in experiment [4], 1.06 fold enrichment (6-mer frequency, TF over GST control); in experiment [5], 1.18 fold enrichment (6-mer frequency, TF over GST control); in experiment [6] it was 1.24 fold enrichment (6-mer frequency, TF over GST control). The binding signal is 1.09 fold enrichment (6-mer frequency, TF over GST control) in experiment [7] and 1.15 fold enrichment (6-mer frequency, TF over GST control) in experiment [8].
In the case of TCCGCC, the binding signal in experiment [1] is 1.48 fold enrichment (6-mer frequency, TF over GST control); in experiment [2], 1.59 fold enrichment (6-mer frequency, TF over GST control); in experiment [3], 1.54 fold enrichment (6-mer frequency, TF over GST control); in experiment [4], 1.83 fold enrichment (6-mer frequency, TF over GST control); in experiment [5], 1.49 fold enrichment (6-mer frequency, TF over GST control); in experiment [6], 2.2 fold enrichment (6-mer frequency, TF over GST control). For the same sequence, the binding signal in experiment [7] was 1.75 fold enrichment (6-mer frequency, TF over GST control); in experiment [8], 1.63 fold enrichment (6-mer frequency, TF over GST control).
Regarding AATAAG, the binding signal is 1.32 fold enrichment (6-mer frequency, TF over GST control) in experiment [1]; 1.18 fold enrichment (6-mer frequency, TF over GST control) in experiment [2]; 1.24 fold enrichment (6-mer frequency, TF over GST control) in experiment [3]; 1.26 fold enrichment (6-mer frequency, TF over GST control) in experiment [4]; 1.19 fold enrichment (6-mer frequency, TF over GST control) in experiment [5]; 1.27 fold enrichment (6-mer frequency, TF over GST control) in experiment [6]. The binding signal in experiment [7] is 1.29 fold enrichment (6-mer frequency, TF over GST control); in experiment [8], 1.33 fold enrichment (6-mer frequency, TF over GST control).
Regarding TCGATC, the binding signal in experiment [1] was 1.12 fold enrichment (6-mer frequency, TF over GST control); in experiment [2], 1.2 fold enrichment (6-mer frequency, TF over GST control); in experiment [3], 1.15 fold enrichment (6-mer frequency, TF over GST control); in experiment [4], 1.09 fold enrichment (6-mer frequency, TF over GST control); in experiment [5], 1.17 fold enrichment (6-mer frequency, TF over GST control); in experiment [6], 1.11 fold enrichment (6-mer frequency, TF over GST control). Moreover, the binding signal is 1.18 fold enrichment (6-mer frequency, TF over GST control) in experiment [7] and 1.11 fold enrichment (6-mer frequency, TF over GST control) in experiment [8].
For the sequence ATACCT, the binding signal was 1.12 fold enrichment (6-mer frequency, TF over GST control) in experiment [1]; 1.09 fold enrichment (6-mer frequency, TF over GST control) in experiment [2]; 1.16 fold enrichment (6-mer frequency, TF over GST control) in experiment [3]; 1.04 fold enrichment (6-mer frequency, TF over GST control) in experiment [4]; 1.18 fold enrichment (6-mer frequency, TF over GST control) in experiment [5]; 1.04 fold enrichment (6-mer frequency, TF over GST control) in experiment [6]. For the same sequence, the binding signal is 1.11 fold enrichment (6-mer frequency, TF over GST control) in experiment [7] and 1.07 fold enrichment (6-mer frequency, TF over GST control) in experiment [8].
For the sequence TTCCTG, the binding signal was 1.87 fold enrichment (6-mer frequency, TF over GST control) in experiment [1]; 2.35 fold enrichment (6-mer frequency, TF over GST control) in experiment [2]; 2.4 fold enrichment (6-mer frequency, TF over GST control) in experiment [3]; 2.25 fold enrichment (6-mer frequency, TF over GST control) in experiment [4]; 2.03 fold enrichment (6-mer frequency, TF over GST control) in experiment [5]; 3.79 fold enrichment (6-mer frequency, TF over GST control) in experiment [6]. Besides, the binding signal in experiment [7] is 2.66 fold enrichment (6-mer frequency, TF over GST control); in experiment [8], 2.57 fold enrichment (6-mer frequency, TF over GST control).
As for ACGCTT, the binding signal is 1.5 fold enrichment (6-mer frequency, TF over GST control) in experiment [1]; 1.35 fold enrichment (6-mer frequency, TF over GST control) in experiment [2]; 1.42 fold enrichment (6-mer frequency, TF over GST control) in experiment [3]; 1.39 fold enrichment (6-mer frequency, TF over GST control) in experiment [4]; 1.52 fold enrichment (6-mer frequency, TF over GST control) in experiment [5]; 1.22 fold enrichment (6-mer frequency, TF over GST control) in experiment [6]. Also, the binding signal is 1.4 fold enrichment (6-mer frequency, TF over GST control) in experiment [7] and 1.45 fold enrichment (6-mer frequency, TF over GST control) in experiment [8].
Regarding TAATTG, the binding signal is 1.35 fold enrichment (6-mer frequency, TF over GST control) in experiment [1]; 1.37 fold enrichment (6-mer frequency, TF over GST control) in experiment [2]; 1.42 fold enrichment (6-mer frequency, TF over GST control) in experiment [3]; 1.22 fold enrichment (6-mer frequency, TF over GST control) in experiment [4]; 1.44 fold enrichment (6-mer frequency, TF over GST control) in experiment [5]; 1.37 fold enrichment (6-mer frequency, TF over GST control) in experiment [6]. Also, the binding signal is 1.34 fold enrichment (6-mer frequency, TF over GST control) in experiment [7] and 1.42 fold enrichment (6-mer frequency, TF over GST control) in experiment [8].
